The results in this text go back to PubChem BioAssay (EPA / NIEHS).

The structures appear in SMILES notation. Several values for one entry are separate records, joined by “and”; a condition that tells them apart may be missing. Equal entries are not always repeated. Activity calls are given as the source filed them. How the source made its calls: active means hit-call score of the fitted dose curve at least 0.9, where 1 is the maximum; inactive means score below 0.9.

Read-out in the experiment: Monocyte Chemoattractant Protein-1 (MCP1), CCL2 (gene 6347)
The experiment in a line: BSK_4H_MCP1: BioMAP Diversity Plus: 4H Assay for Monocyte Chemoattractant Protein-1 (MCP1) Biomarker Activity (AID 2283018). The settings on record: primary human endothelial cells (HUVEC); actives raise or lower the signal. Here is the method:
BSK_4H is a cell-based, multiplexed-readout assay that uses umbilical vein endothelium, a human vascular primary cell, with measurements taken at 24 hours after chemical dosing in a 96-well plate.BSK_4H_MCP1 is an assay component measured in the BSK_4H assay. It measures MCP-1 antibody related to regulation of gene expression using ELISA technology.Data from the assay component BSK_4H_MCP1 was analyzed into 1 assay endpoint. This assay endpoint, BSK_4H_MCP1, was analyzed with bidirectional fitting relative to DMSO as the negative control and baseline of activity. Using a type of binding reporter, gain or loss-of-signal activity can be used to understand changes in the signaling as they relate to the gene CCL2. Furthermore, this assay endpoint can be referred to as a primary readout, because this assay has produced multiple assay endpoints where this one serves a signaling function. To generalize the intended target to other relatable targets, this assay endpoint is annotated to the cytokine intended target family, where the subfamily is chemotactic factor.
The levels of cell surface (or secreted, indicated by the prefix "s") biomarker endpoints were measured by ELISA. Overt cytotoxicity to cells in confluent adherent cultures (all systems other than the BT system) was assessed by measuring total protein levels using sulforhodamine B (SRB) staining in parallel cultures at the time of biomarker measurements, indicated as SRB endpoints. For proliferation assays for adherent cell types, individual cell types are cultured at sub-confluence and relative cell numbers quantified by SRB staining at time points optimized for each system (48 h: 3C and CASM3C systems; 72 h: BT and HDF3CGF systems; 96 h: SAg system). SRB was performed by staining cells with 0.1% SRB after fixation with 10% TCA and reading wells at 560 nm.Viability and proliferation of PBMC (T cells) was quantified by Alamar Blue reduction for the SAg and BT systems. For PBMC viability (referred to as PBMC Cytotoxicity within the assay endpoint names), cells were plated (75,000/well in a 96-well plate) and then chemical samples added for 1 h before addition of activators, SEB and TSST-1 (20 ng/mL final concentration each). Cells were incubated for 90 h. Then, Alamar Blue (20 uL/well) (Invitrogen, Cat DAL1100) was added for 6 h, and the plates were read with a fluorescence microplate reader at 546/580 nm (excitation/emission). For PBMC proliferation, cells were plated and activated as above but incubated for only 16 h prior to addition of Alamar Blue. Plates were read after 6 h.
`CCC1(C)C(=O)N(Cl)C(=O)N1Cl` (stereo not given): the outcome was inactive.

For orientation: AC50 means the concentration at which the activity in the assay is half-maximal. For the compound `c1ccc2sc(SSN3CCOCC3)nc2c1`, the AC50 is 4.41 µM (active).

For `O=C(Oc1ccccc1)c1ccccc1C(=O)Oc1ccccc1`, the outcome was inactive.

For the compound `COc1ccc(C(=O)/C(Br)=C\C(=O)O)cc1`, the AC50 was 16.6 µM (active) and 29.4 µM (active).

As to `Oc1c(Cl)cc(Cl)c(Cl)c1Cl`, the AC50 is 27.9 µM (active).

Take `CCCCCCCCC(CO)CCCCCC` (stereo not given): the result was inactive.

On to `CCOC(=O)C1=NN(c2ccc(Cl)cc2Cl)C(C)(C(=O)OCC)C1` (stereo not given), for which the AC50 is 20 µM (active).

Turning to `CC(C)[N+](C)(CCOC(=O)C1c2ccccc2Oc2ccccc21)C(C)C`, the outcome was inactive.

As for `CCCCCCCCCCCC(C)=O`, the AC50 was 29.8 µM (active).

On to `COc1ccc(C(=O)c2ccccc2)c(O)c1`, for which the result was inactive.

On to `CC(C)c1cccc(C(C)C)c1N`, for which the result was inactive.

As to `CC=C(C)C=CC=C(C)C`, the result was inactive.

With `CC1=CC=C(C(C)C)CC1`, the result was inactive.

Take `CCCCCCC=O`: the outcome was inactive.

Regarding `C=CCCCCCCCCC=O`, the result was inactive.

Turning to `C=CC(=O)OCCCCCCCC(C)C`, the result was inactive.

As for `c1ccc2c(c1)[nH]c1ccccc12`, the outcome was inactive.

Turning to `CCCC(C)C(=O)OCC` (stereo not given), the result was inactive.

With `O=C(O)C(F)(F)C(F)(F)C(F)(F)C(F)(F)C(=O)O`, the result was inactive.

For `C=CC(=O)OCCCCCCOC(=O)C=C`, the AC50 is 9.96 µM (active).

On to `CC/C=C\C/C=C\C/C=C\CCCCCCCC(=O)OC`, for which the AC50 is 32.7 µM (active).

Turning to `CCCCC1C(=O)N(c2ccccc2)N(c2ccccc2)C1=O`, the result was inactive.

In the case of `O=C1CCCCCCCCCCCN1`, the outcome was inactive.

`CCc1cccc(C)c1N(C(=O)CS(=O)(=O)O)C(C)COC` (stereo not given): the result was inactive.

Regarding `Fc1ccc(Br)cc1`, the outcome was inactive.

On to `CCN1CN(CC)CN(CC)C1`, for which the result was inactive.

As to `Oc1ccc(/C=C/c2cc(O)cc(O)c2)cc1`, the AC50 was 9.4 µM (active).

`C=CC(=O)OCC(C)OCC(C)OCC(C)OC(=O)C=C` (stereo not given): the AC50 was 7.07 µM (active).

Regarding `C=C(C)C(=O)OCCCCCCCCCCCC`, the outcome was inactive.

`COC(OC)(C(=O)c1ccccc1)c1ccccc1`: the AC50 is 0.016 µM (active).

On to `CC=C(C)C(C)=O`, for which the result was inactive.

For `CCOC(=O)C1=NOC(c2ccccc2)(c2ccccc2)C1`, the outcome was inactive.

Consider `CC(c1cc(C(C)(C)C)cc(C(C)(C)C)c1O)c1cc(C(C)(C)C)cc(C(C)(C)C)c1O`, for which the result was inactive.

On to `C=CC(=O)NCOCCCC`, for which the result was inactive.

For the compound `CC(C)C(=O)OCCc1ccccc1`, the outcome was inactive.

Consider `CCCCCCCO`, for which the outcome was inactive.

Turning to `O=C(Cl)c1c(Cl)c(Cl)c(C(=O)Cl)c(Cl)c1Cl`, the outcome was inactive.

`C1CNCCN1`: the outcome was inactive.

Regarding `Cc1c(O)cccc1O`, the outcome was inactive.

Regarding `Cc1ccc([N+](=O)[O-])cc1N`, the result was inactive.
